Tests used:
Experiment in all cases: PBM binding z-score (relative to random genomic background probes); higher = stronger binding; sequences stand for … in GC…GCGATTGACAGCGTAGAATGAAGG
[1] = system: RARb homodimer (NR concentration 270 nM)
In short: (§1)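 On custom Agilent 4×180K arrays, double-stranded probes with 34-nt variable regions carried direct-repeat seeds, single-nucleotide variants, half-site ablations or random human genomic background. Ligand-free nuclear receptor dimers were applied for 1 h, and binding was read with antibodies against each partner (one per run). Binding z-scores come from regression-normalized fluorescence, with the random background probes as reference.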

[2] = system: RARg:RXRa (NR concentration 270 nM, RXRa partner concentration 90 nM)
In short: as §1

[3] = system: RARg homodimer (NR concentration 270 nM)
In short: as §1

[4] = system: RXRa DBDmut IVT, anti-RXR (DBD mutation: RXRa K156A/R161A, NR concentration 90 nM)
In short: as §1

[5] = system: RXRa homodimer (NR concentration 180 nM)
In short: as §1

[6] = system: THRa:RXRa (NR concentration 90 nM, RXRa partner concentration 90 nM)
In short: as §1

[7] = system: THRa homodimer (NR concentration 90 nM)
In short: as §1

[8] = system: VDR homodimer (NR concentration 270 nM)
In short: as §1

Sequence | PBM binding z-score [1] | PBM binding z-score [2] | PBM binding z-score [3] | PBM binding z-score [4] | PBM binding z-score [5] | PBM binding z-score [6] | PBM binding z-score [7] | PBM binding z-score [8]
TCTCGGAGGACACGAACGTCAGAGCTTTCCAGAG | 0.309 | 0.302 | 0.872 | 0.441 | 0.094 | 1.25 | 0.208 | -0.356
ATCGAAAGTTCGAAGGTGAGTATACCCACCCGAA | 0.995 | 1.82 | 1.51 | 1.94 | 2 | 0.601 | -0.388 | 1.07
CAAACTAGCTCAAGGTCAAAGTCGGTTTGTGCCA | 4.04 | 4.12 | 3.84 | 2.23 | 4.51 | 3.95 | 3.59 | 3.7
AGTCAAAGTTCACTAGGTCACGTAAGATTCAGCT | 5.29 | 6.62 | 7.17 | 4.43 | 5.44 | 3.72 | 2.54 | 4.43
CCGACTGGGCCAAAGGTCATTGATTCCAATGCTC | 4.58 | 5.54 | 4.4 | 1.57 | 5.7 | 3.21 | 0.644 | 2.4
AGAGCGAGGGCACGCTGAGTTGATAGCAGAGTAG | 1 | 1.76 | 1.96 | 1.28 | 1.06 | 1.51 | -0.183 | 1.48
ATCTCGAGGTAAAGATAGTTCAGTGAATGCAAAT | 0.904 | 0.819 | 0.829 | -0.272 | 0.518 | 1.5 | -0.16 | 0.272
CGTCATAGTTCAAGGTAACGTAACAGAAAGCAGC | 2.2 | 2.96 | 3.42 | 2.26 | 1.99 | 2.32 | 1.16 | 0.917
GCTTGTAGATCAAGGATAAGAAAGACTAAGCTAA | -1.36 | -0.352 | -0.0867 | -0.727 | -0.555 | 0.0456 | -0.696 | -0.57
CCGAGTAGGTTATGGGGCAGTCAGGCAACGGTGA | 0.983 | 0.587 | 0.165 | -0.557 | 0.291 | 0.277 | -0.143 | -0.221
CGTCCAAGGTCAATGCTAGGTCAGTGAAAGCATT | 4.88 | 7.68 | 6.83 | 3.85 | 5.28 | 4.31 | 2.74 | 3.1
CCTCGGAGGACCACAGGAGGTCAGAGCTGCCAGA | 3.17 | 2.2 | 2.01 | -0.446 | 1.85 | 2.76 | 0.73 | 0.746
CCTTACGGGTCCAGGTTATAGCACGGGTGGTACG | 0.293 | -0.0416 | 0.158 | -0.824 | 0.106 | 0.171 | 0.291 | 0.862
TCGAGTAGGTTAGGGGCAGTCAGAATGGCGTCGA | 1.27 | 0.245 | 0.258 | 0.0348 | 0.203 | 0.742 | 0.229 | 0.0516
ACTCGGAGGACAAGGGTCAGAGCTACGCCAGTGA | 3.36 | 3.88 | 3.19 | 0.24 | 2.82 | 2.28 | 0.361 | 1.05
ATATGTAGGTTACATCCGGTTCATTCAGGCTATG | 1 | 1.42 | 1.13 | 1.95 | 1.54 | 2.03 | 0.768 | 4.45
GCAGACAGGTGAAACACAGGTAACTCAGGGTGGC | 0.58 | 1.37 | 0.385 | -0.322 | 0.982 | 1.28 | -0.504 | -0.7
ATCTCTAGGTAAAGTTCAGTGACAGATCGATAGA | 2.63 | 1.99 | 2.63 | 1.51 | 1.39 | 1.31 | 0.436 | 2.61
TCTGGGAGGACACGAAAGGTCAGAGCTCGACATC | 4.8 | 4.88 | 5.82 | 0.799 | 4.23 | 3.73 | 1.59 | 1.27
CGAACTAGGTCAAGGACAGTGTATCTCCGCACGC | 3.56 | 3.8 | 4.37 | 1.87 | 2.55 | 3.45 | 2.61 | 0.841
ACAGACAGGGGAGTGAAGGTAACTCAGCTGGACG | 0.179 | -0.128 | 0.208 | -0.277 | 0.0403 | 0.674 | 0.101 | -0.467
ATCTCTAGGTAAAGAGAGTTCAGTGAATGCAAAT | 1.55 | 0.963 | 1.18 | 1.12 | 0.653 | 1.56 | -0.0506 | 3.67
GCTAGTTGGTCAGTAAAAGGTCACTCACCGGTCG | 5.26 | 5.05 | 4.43 | 0.781 | 4.21 | 3.31 | 1.47 | 1.36
CAAACTAGGTGACCGGAAGGTCAAAGTCCGCATG | 4.4 | 5.38 | 3.94 | 0.562 | 3.89 | 3.57 | 1.86 | 2.49
CCTAATGGGCCACGAAAGGTCATTGATTCAGTGA | 4.85 | 4.78 | 4.65 | 1.17 | 4.84 | 3.95 | 0.853 | 2.52
AGAAAGAGGGCAATGAGTTGATAGCACGGGTGGC | 1.65 | 1.64 | 2.08 | 1.7 | 1.07 | 0.681 | -0.101 | 3.05
CGAACTAGGTCATCCAGGACAGCGAATACATTGA | 3 | 3.97 | 4.81 | 2.19 | 2.73 | 3.84 | 2.24 | 1.93
ATCCCAAGGTGATCGTGAGGTCGTTGATACTAAC | 1.61 | 1.97 | 0.447 | 0.515 | 1.21 | 3.42 | 2.59 | 2.9

Source: the supplement of paper PMC6555819
